Bioassay records: PubChem, National Center for Advancing Translational Sciences (NCATS)
BCR signal inh: blocks chronic active B-cell receptor signaling. ABC-DLBCL IkBa-CBG/CBR reporter, luminescence ratio, 4 h. Potency, µM (series often up to 46.1 µM), for the others: top-dose activity change, negative = inhibition, usual class: inhibitors. hit rate 0.05% among 340,000. AID 493014; active = well fitted inhibition curve with a large enough effect in the signal ratio, with a control signal flat, not every such curve was filed as active; inconclusive = small, poorly fitted or top-dose-only effect, or effect the other way, or a change in a side signal; the % refers to the signal ratio;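 note: potency is the fitted concentration of half-maximal effect; plate controls were basal doxycycline-induced cells for no effect and cells given 10 µM MG132 for full effect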
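Compounds up to 46 uM were incubated four hours with TMD8 cells whose green CBG68 luciferase is fused to IkappaBalpha; red CBR luminescence normalised the signal, and concentration-effect curves were fitted to fusion, red and ratio data.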
D3 antag: antagonists of human D3 dopamine receptor; hit rate 2.5% among 360,000; D3R cells, DiscoveRx beta-arrestin luminescence, antagonist mode; stronger effect = lower value; AID 652054; max response, negative = inhibition, %; P35462; in the data active = max response below about -50%; inconclusive = no clear call, values can overlap the other calls; note: % is set by controls: 0 for no effect and ±100 for the full control effect
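Cells expressing the human receptor were seeded at 1500 cells/well, incubated overnight at 37 degrees C in 5% CO2, then exposed to library compounds with dopamine controls for 90 minutes at 37 degrees C before luminescent detection.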
D1 antag: antagonists of human D1 dopamine receptor | P21728 | HEK293 TREx D1 cells, calcium flux, dopamine EC80; stronger effect = lower value | activity change, negative = inhibition, % at 10 µM | hit rate 3.2% among 360,000 | AID 504652; in the data active = activity change below about -30%; note: % is set by controls: 0 for no effect and ±100 for the full control effect
Target sequence (P21728 whole entry, looked up): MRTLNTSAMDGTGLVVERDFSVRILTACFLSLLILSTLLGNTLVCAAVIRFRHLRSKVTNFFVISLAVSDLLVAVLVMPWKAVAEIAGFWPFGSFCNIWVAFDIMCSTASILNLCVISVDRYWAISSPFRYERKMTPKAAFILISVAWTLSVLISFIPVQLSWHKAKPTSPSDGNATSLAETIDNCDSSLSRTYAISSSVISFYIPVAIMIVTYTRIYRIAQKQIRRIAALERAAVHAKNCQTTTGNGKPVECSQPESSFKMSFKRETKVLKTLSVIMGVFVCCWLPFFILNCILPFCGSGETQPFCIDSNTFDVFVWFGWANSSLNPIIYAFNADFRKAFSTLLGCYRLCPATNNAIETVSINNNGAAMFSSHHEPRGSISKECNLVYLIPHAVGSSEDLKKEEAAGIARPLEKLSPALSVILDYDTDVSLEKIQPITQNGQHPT
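Kinetic fluorescence of a calcium dye serves as the read-out. D1-expressing Hek293 Trex cells, induced overnight at 30 C, are exposed to compound for 180 s before an EC80 dopamine addition, then read 180 s further.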
D1 agonist: human D1 receptor agonism; P21728; HEK293 T-REx D1 cells, calcium flux, agonist mode; activation, % at 2 µM; hit rate 1% among 360,000; AID 504660; in the data active = activation above about 30%; note: 0% is about no effect
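Tetracycline-induced HEK293 TREx D1 cells, force-coupled to calcium signalling, were dye-loaded with a no-wash calcium kit. Compound was pin-added after a 10 s baseline. Fluorescence was read kinetically at 1 cycle/s for 180 s, with calcium rises flagged as agonism.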
D3 ag: agonists of human D3 dopamine receptor | D3R DiscoveRx beta-arrestin cells, luminescence, 90 min | max activation, % | hit rate 0.58% among 410,000 | AID 652048; in the data active = max activation above about 30%; note: 0% is about no effect
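Agonist-mode cell screen: cells plated at 1500/well and incubated overnight at 37 °C, then exposed to library compounds for 90 min at 37 °C. Detection reagent was added for 30–60 min at room temperature, and luminescence was read.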
D1 potentiator: potentiators of human D1 dopamine receptor; P21728; HEK293 TREx D1 cells, calcium flux, dopamine EC20 potentiation; potentiation, % at 10 µM; hit rate 0.036% among 360,000; in the data active = potentiation above about 30%; note: 0% is about no effect
* marks the source's active call; other numbers are inactive results; ? = inconclusive; · = no result given. Most compounds without a hit are left out; they make up all but 6% or so of the library.

SMILES | BCR signal inh | D3 antag | D1 antag | D1 agonist | D3 ag | D1 potentiator
COc1cccc(NC(=O)CN(C)C(=O)c2cccc(S(=O)(=O)N3CCN(c4ccc(F)cc4)CC3)c2)c1 | 1% | -8 | -34* | 7 | 1 | -12
CCCCn1cc(S(=O)(=O)c2cccc(C)c2)c(=O)c2cc(F)c(N3CCOCC3)cc21 | · | · | 10 | 0 | -5 | -2
O=C1CCCC(NCCCCCCNC2=C([N+](=O)[O-])C(=O)CCC2)=C1[N+](=O)[O-] | 1% | 7 | -92* | 0 | 2 | -5
COc1ccc(CN2CC(=O)N(c3ccc(Cl)cc3)C2=S)cc1OC | ? | 15 | -5 | 4 | 17 | -1
COC(=O)[C@@]12C[C@@H](CC(=O)N3CCN(C(=O)C4CC4)CC3)C(=O)N(Cc3cccc4ccccc34)C1=CCC(C)(C)C2 | · | 15 | · | · | 0 | ·
O=C(Cc1ccccc1)NCCCN1CCN(CCCNC(=O)Cc2ccccc2)CC1 | ? | 6 | 9 | 1 | 1 | -2
Cc1ccc(NC(=O)CN2CCCCCC2)cc1Br | 11% | -85* | -7 | 28 | -22 | 8
CC(C)(C)OC(=O)N1CCC(c2c(C(=O)NC3CCCCC3)cnn2-c2cccc(F)c2)CC1 | · | · | 18 | 1 | 1 | 3
O=C(COC(=O)COc1cccc(C(F)(F)F)c1)Nc1ccc(N2CCOCC2)cc1 | 0% | 14 | -40* | 7 | 0 | -9
Cn1c(=O)oc2cc(S(=O)(=O)N3CCC(C(=O)N4CCN(c5ccc(Cl)cc5)CC4)CC3)ccc21 | · | · | -18 | 8 | -3 | -3
Clc1cccc(-n2ncc3c(NCCCN4CCOCC4)ncnc32)c1 | ? | · | -77* | 1 | -18 | 3
CCOc1ccc(CCNC(=O)CSc2nnnn2-c2ccccc2)cc1OCC | · | · | 6 | -1 | -9 | -2
Cc1ccc(NC(=O)NNC(=O)c2cc3ccccc3cc2O)cc1 | 11% | -4 | -1 | 4 | -4 | -2
CN1CCN(c2ccc(CNC(=O)C3(C)Cc4c(-c5ccccc5)ccnc4O3)cc2)CC1 (centres undefined) | · | -62* | · | · | -15 | ·
CC1(Oc2ccccc2)CCN(Cc2ccc(-c3ccccn3)cc2)C1 (centres undefined) | · | -79* | · | · | -13 | ·
Cc1ccc(NC(=O)CSC2=NN3CCCC(=O)N=C3S2)cc1Cl | 2% | -8 | -39* | 25 | -9 | ·
COc1cc2c(cc1OC)C(C1C(=O)CC(C)(C)CC1=O)N(C(=O)CCl)CC2 (centres undefined) | 0% | 1 | 11 | 3 | 10 | -8
COc1ccc(N2CCN(C(=O)c3ccc(NS(=O)(=O)c4cccc(F)c4)cc3)CC2)cc1 | ? | 7 | 5 | 4 | 0 | -1
COc1cccc(-c2cc3nc(NCc4ccccc4F)n(C)c(=O)c3s2)c1 | · | -20 | · | · | 3 | ·
COc1ccc(-c2csc(C(O)c3ccc(F)c(F)c3)n2)cc1 (centres undefined) | · | -15 | · | · | -7 | ·
CC(C)N(C(=O)c1cc2c(Cl)nc3ccccc3c2s1)C1CCCCC1 | · | · | 3 | 0 | 6 | -6
O=C(C1CC(=O)N(C2CCCC2)C1)N1CCC(Cc2ccccc2)CC1 (centres undefined) | 4% | -15 | -38* | 7 | -8 | -14
COc1cccc(C(=O)N2CCN(C(=O)C3COc4ccccc4O3)CC2)c1 (centres undefined) | 2% | 13 | -32* | 3 | 8 | -2
CCC(CC)NC(=O)COC(=O)c1cc(Br)ccc1Cl | 0% | 11 | -36* | 0 | 4 | -5
Cc1nc2ccc(S(=O)(=O)N(C)CC(=O)Nc3cccc(C(F)(F)F)c3)cc2s1 | · | · | -33* | 18 | 1 | -2
COc1ccc(NC(=O)c2cc(C3CCCCN3S(=O)(=O)c3cn(C)cn3)on2)c(C)c1 (centres undefined) | · | 0 | · | · | 5 | ·
Cc1ccc2occ(CC(=O)Nc3ccc(S(=O)(=O)N4CCCC(C)C4)cc3)c2c1 (centres undefined) | · | · | -2 | 1 | 7 | 3
CN(C)[C@@H]1CCC[C@H]1OC(=O)C(c1ccccc1)c1ccccc1 | 0% | -53* | -6 | 6 | -10 | -4
